Values joined by “and” are separate entries in the source; they are usually repeats but may differ in a detail not shown here. Identical values can stand only once. Hit rate of the full screen: of about 5,500 compounds, about 2,000 (36%) were called active. Inconclusive results (about 18%) are left out. Cut-off read from the data, not from the text of the source: active = normalized growth mostly below about 0.91 (no sharp cut-off); inconclusive = no clear call, values can overlap the other calls; inactive = mostly above about 0.92. Some of the results follow.
Experiment: chemical genetic growth profiling, strain panel (AID 1159580);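 note: tested at 20 µM; growth read once vehicle control cultures reached saturation at 30 °C; 1 = growth at the plate median or of vehicle wells; lower values mean less growth of the strain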
Conditions: S. cerevisiae deletion strains, growth OD
[1] = locus YMR263W, strain SAP30, hits give low values
[2] = locus YNL322C, strain KRE1, hits give low values
[3] = locus YPL241C, strain CIN2, hits give low values

Measured: normalized growth

Fc1ccc(C(OCCCc2cnc[nH]2)c2ccc(F)cc2)cc1
inactive: locus YAL040C, strain CLN3, hits give low values 1.01 | locus YCL061C, strain MRC1 (second series), hits give low values 1 | locus YDR363W, strain ESC2, hits give low values 0.979 | locus YER002W, strain NOP16, hits give low values 1.04 | locus YGR229C, strain SMI1, hits give low values 1.02 | [1] 1.01 | locus YNL175C, strain NOP13, hits give low values 1.01 | locus YNL197C, strain WHI3, hits give low values 1.01 | locus YNL224C, strain SQS1, hits give low values 1.02 | [2] 1.03 | locus YOR083W, strain WHI5 (second series), hits give low values 1.03 | [3] 1.01

CN1CCC(OC(c2ccccc2)c2ccccc2)CC1
inactive: locus YAL013W, strain DEP1, hits give low values 0.98 | locus YAL021C, strain ccr4, hits give low values 0.974 | locus YAL026C, strain drs2, hits give low values 0.972 | locus YAL030W, strain snc1, hits give low values 0.987 | locus YBL061C, strain skt5, hits give low values 1 | locus YBR009C, strain hhf1, hits give low values 0.983 | locus YBR021W, strain FUR4, hits give low values 0.985 | locus YBR023C, strain chs3, hits give low values 1.02 | locus YBR171W, strain sec66, hits give low values 0.99 | locus YBR229C, strain ROT2, hits give low values 0.977 | locus YBR231C, strain swc5, hits give low values 0.976 | locus YBR279W, strain paf1, hits give low values 1.01 | locus YCL011C, strain gbp2, hits give low values 0.998 | locus YCL016C, strain dcc1, hits give low values 1.04 | locus YCL029C, strain bik1, hits give low values 0.995 | locus YCL061C, strain MRC1, hits give low values 1 | locus YCL069W, strain vba3, hits give low values 0.973 | locus YCR088W, strain abp1, hits give low values 0.989 | locus YDL005C, strain med2, hits give low values 0.975 | locus YDL035C, strain GPR1, hits give low values 1.03 | locus YDL040C, strain nat1, hits give low values 0.975 | locus YDL074C, strain BRE1, hits give low values 0.976 | locus YDL101C, strain DUN1, hits give low values 0.973 | locus YDL134C, strain PPH21, hits give low values 1.02 | locus YDL185W, strain tfp1, hits give low values 0.984 | locus YDL192W, strain arf1, hits give low values 0.983 | locus YDR001C, strain nth1, hits give low values 0.984 | locus YDR069C, strain doa4, hits give low values 0.977 | locus YDR101C, strain arx1, hits give low values 0.987 | locus YDR137W, strain rgp1, hits give low values 1.03 | locus YDR159W, strain sac3, hits give low values 0.969 | locus YDR162C, strain NBP2, hits give low values 1.01 | locus YDR195W, strain ref2 0.973 | locus YDR297W, strain sur2, hits give low values 0.988 | locus YDR318W, strain mcm21, hits give low values 0.978 | locus YDR334W, strain swr1, hits give low values 0.982 | locus YDR335W, strain msn5, hits give low values 0.996 | locus YDR388W, hits give low values 0.992 | locus YDR392W, strain spt3, hits give low values 0.935 | locus YDR502C, strain sam2, hits give low values 1.01 | locus YEL003W, strain gim4, hits give low values 0.956 | locus YEL037C, strain rad23, hits give low values 0.97 | locus YEL061C, strain CIN8 (second series), hits give low values 0.965 | locus YEL061C, strain CIN8, hits give low values 0.995 | locus YER015W, strain faa2, hits give low values 0.99 | locus YER016W, strain bim1, hits give low values 0.977 | locus YER110C, hits give low values 0.972 | locus YER111C, strain swi4, hits give low values 0.984 | locus YER155C, strain BEM2 (second series), hits give low values 0.977 | locus YER155C, strain BEM2, hits give low values 0.988 | locus YER167W, strain BCK2, hits give low values 0.99 | locus YFR010W, strain ubp6, hits give low values 0.963 | locus YGL078C, strain dbp3, hits give low values 0.985 | locus YGL086W, strain mad1, hits give low values 0.987 | locus YGL167C, strain pmr1, hits give low values 1 | locus YGL173C, strain kem1, hits give low values 0.994 | locus YGL227W, strain vid30, hits give low values 0.983 | locus YGL240W, strain doc1, hits give low values 0.982 | locus YGL248W, strain PDE1, hits give low values 0.964 | locus YGL253W, strain hxk2, hits give low values 0.987 | locus YGR078C, strain PAC10, hits give low values 0.985 | locus YGR135W, strain pre9, hits give low values 0.951 | locus YGR252W, strain gcn5, hits give low values 0.925 | locus YHR013C, strain ard1, hits give low values 0.994 | locus YHR027C, strain rpn1, hits give low values 0.993 | locus YHR030C, strain SLT2, hits give low values 0.998 and 0.996 | locus YHR079C, strain IRE1 (second series), hits give low values 0.991 | locus YHR079C, strain IRE1, hits give low values 1.02 | locus YHR094C, strain hxt1, hits give low values 0.998 | locus YHR129C, strain ARP1, hits give low values 0.99 | locus YHR142W, strain chs7, hits give low values 1.01 | locus YHR200W, strain rpn10, hits give low values 0.987 | locus YIL066C, strain RNR3, hits give low values 1.01 | locus YIL073C, strain SPO22, hits give low values 1.01 | locus YIL125W, strain kgd1, hits give low values 0.994 | locus YIR030C, strain dcg1, hits give low values 0.984 | locus YJL092W, strain hpr5, hits give low values 0.98 | locus YJL095W, strain BCK1 (second series), hits give low values 0.988 | locus YJL095W, strain BCK1, hits give low values 0.961 and 1 | locus YJL115W, strain asf1, hits give low values 0.98 | locus YJL129C, strain trk1, hits give low values 0.984 | locus YJL134W, strain LCB3, hits give low values 0.984 | locus YJL154C, strain vps35, hits give low values 0.978 | locus YJL164C, strain tpk1, hits give low values 0.987 | locus YJL166W, strain qcr8, hits give low values 1.01 | locus YJL168C, strain set2, hits give low values 0.988 | locus YJL187C, strain SWE1 (second series), hits give low values 0.972 | locus YJL187C, strain SWE1, hits give low values 0.983 | locus YJR043C, strain POL32, hits give low values 1.03 | locus YJR066W, strain TOR1, hits give low values 0.973 | locus YKL009W, strain mrt4, hits give low values 0.974 | locus YKL068W, hits give low values 0.983 | locus YKL085W, strain MDH1 (second series), hits give low values 1 | locus YKL085W, strain MDH1, hits give low values 1 | locus YKL160W, strain elf1, hits give low values 1.03 | locus YKR001C, strain vps1, hits give low values 0.996 | locus YKR026C, strain gcn3, hits give low values 0.989 | locus YKR091W, strain srl3, hits give low values 0.991 | locus YLL001W, strain dnm1, hits give low values 1.01 | locus YLL026W, hits give low values 0.991 | locus YLL041C, strain sdh2, hits give low values 0.985 | locus YLR027C, strain aat2, hits give low values 0.995 | locus YLR039C, strain RIC1, hits give low values 1.15 | locus YLR058C, strain SHM2, hits give low values 0.992 | locus YLR102C, strain apc9, hits give low values 0.999 | locus YLR113W, strain HOG1, hits give low values 1.01 | locus YLR221C, strain rsa3, hits give low values 1.04 | locus YLR258W, strain gsy2, hits give low values 1.01 | locus YLR262C, strain YPT6 (second series), hits give low values 1.03 | locus YLR262C, strain YPT6, hits give low values 1.09 | locus YLR268W, strain sec22, hits give low values 0.992 | locus YLR320W, strain mms22, hits give low values 1.05 | locus YLR330W, strain CHS5, hits give low values 0.987 | locus YLR342W, strain FKS1 (second series), hits give low values 1.01 | locus YLR342W, strain FKS1, hits give low values 0.989 | locus YLR357W, strain rsc2, hits give low values 0.96 | locus YLR370C, strain arc18, hits give low values 1.01 | locus YLR371W, strain rom2, hits give low values 1 | locus YLR384C, strain iki3, hits give low values 0.994 | locus YLR418C, strain cdc73, hits give low values 0.956 | locus YML016C, strain PPZ1, hits give low values 0.983 | locus YML032C, strain rad52, hits give low values 1.02 | locus YML120C, strain ndi1, hits give low values 1.01 | locus YML124C, strain tub3, hits give low values 1.02 | locus YMR058W, strain fet3, hits give low values 0.978 | locus YMR078C, strain ctf18, hits give low values 0.98 | locus YMR125W, strain sto1, hits give low values 0.961 | locus YMR129W, hits give low values 0.977 | locus YMR205C, strain PFK2, hits give low values 1.03 | locus YMR223W, strain ubp8, hits give low values 0.968 | locus YMR231W, strain pep5, hits give low values 0.996 | [1] 0.971 | locus YMR307W, strain GAS1, hits give low values 1.14 | locus YNL067W, strain RPL9B, hits give low values 0.974 | locus YNL071W, strain lat1, hits give low values 0.983 | locus YNL183C, strain NPR1, hits give low values 0.964 | locus YNL209W, strain ssb2, hits give low values 0.988 | locus YNL233W, strain BNI4, hits give low values 0.975 | locus YNL248C, strain rpa49, hits give low values 0.98 | locus YNL250W, strain rad50, hits give low values 0.969 | locus YNL271C, strain bni1, hits give low values 0.984 | locus YNL298W, strain CLA4, hits give low values 0.985 | locus YNL307C, strain MCK1, hits give low values 0.992 | locus YNL322C, strain KRE1 (second series), hits give low values 1.01 | [2] 1.01 | locus YNR049C, strain mso1, hits give low values 0.989 | locus YNR052C, strain pop2, hits give low values 0.984 | locus YOL006C, strain TOP1, hits give low values 0.946 | locus YOL012C, strain htz1 0.957 | locus YOL147C, strain pex11, hits give low values 0.986 | locus YOR001W, strain rrp6, hits give low values 0.937 | locus YOR061W, strain CKA2, hits give low values 1 | locus YOR069W, strain VPS5, hits give low values 0.992 | locus YOR070C, strain gyp1, hits give low values 0.998 | locus YOR080W, strain dia2, hits give low values 1 | locus YOR083W, strain WHI5, hits give low values 1.04 | locus YOR106W, strain vam3, hits give low values 1.03 | locus YOR136W, strain idh2, hits give low values 0.983 | locus YOR144C, strain elg1, hits give low values 0.983 | locus YOR184W, strain ser1, hits give low values 1.01 | locus YOR231W, strain MKK1, hits give low values 1.01 | locus YOR265W, strain rbl2, hits give low values 1.01 | locus YOR270C, strain vph1, hits give low values 0.999 | locus YOR290C, strain snf2, hits give low values 0.93 | locus YOR316C, strain cot1, hits give low values 0.985 | locus YPL051W, strain arl3, hits give low values 1.02 | locus YPL055C, strain LGE1, hits give low values 0.994 | locus YPL078C, strain atp4, hits give low values 1.02 | locus YPL106C, strain sse1, hits give low values 0.985 | locus YPL240C, strain hsp82, hits give low values 1.01 | [3] 0.991 | locus YPL256C, strain CLN2, hits give low values 1.02 | locus YPR119W, strain clb2, hits give low values 0.986 | locus YPR141C, strain kar3, hits give low values 0.965 | locus YPR163C, strain tif3, hits give low values 0.987 | locus YPR167C, strain met16, hits give low values 0.99 | strain wtn01, hits give low values 0.974
